Assay [1] in a line: hit retest on RPL19A-GFP reporter strain – cell-based, S. cerevisiae, flow cytometry, cherry picks, mother/daughter gates, confirmation (AID 2270;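 active = GFP response below 50% of the DMSO control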). The conditions noted are these: 3 h, at 10 µM, stronger effect = lower value, 100 = same GFP as DMSO wells.
The nature of assay [2]: yeast TOR pathway reporter LAP4-GFP change – cell-based, cherry picks, flow cytometry, mother/daughter gates, confirmation (AID 2271;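 active = GFP response above 150% of the DMSO control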;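 also: ratio of sample to DMSO plate mean so 100% equals DMSO level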). As to conditions: S. cerevisiae LAP4-GFP strain, 3 h, at 10 µM, stronger effect = higher value, 100 means same as DMSO control. On the technique in general: A flow cytometer gives signals particle by particle.
Assay [3] in a line: TOR pathway reporter MEP2-GFP, retest of hits – S. cerevisiae, flow cytometry GFP, cherry picks, confirmation (AID 2272;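 active = GFP response above 150% of the DMSO control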;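 also: ratio of well signal to plate DMSO mean so 100% equals DMSO level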). As to conditions: S. cerevisiae MEP2-GFP strain, 3 h, at 10 µM, stronger effect = higher value.
The nature of assay [4]: yeast AGP1-GFP fluorescence change, single-dose – cell-based, flow cytometry, S. cerevisiae, cherry picks, confirmation (AID 2273).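 Also: median GFP channel fluorescence over the whole cell population gate.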 The conditions noted are these: S. cerevisiae AGP1-GFP strain, 3 h, at 10 µM.
The nature of assay [5]: TOR pathway CIT2 reporter hit retest – S. cerevisiae, GFP fusion, cherry picks, mother/daughter gates, confirmation (AID 2274). As to conditions: S. cerevisiae CIT2-GFP strain, flow cytometry, 3 h, at 10 µM, stronger effect = higher value.
Assay [6] can be described thus: green-channel fluorescence artefact in S. cerevisiae – s288c strain, artefact control for yeast TOR pathway GFP screen, dose response (AID 2757;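 active = fluorescence span over the dose series, or activity score, above about 33, limit read from the data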;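 also: thousands of bead-calibrated equivalent soluble fluorophore molecules from median cell fluorescence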). The conditions noted are these: 520 nm autofluorescence, flow cytometry, 3 h, at 33 µM, stronger effect = higher value, zero means same as solvent-only cells.
Where [7] appears, read: measured here: daughter cell gate response.
The mark [8] stands for this setting: measured here: mother cell gate response.
The mark [9] stands for this setting: measured here: daughter cell gate.
Setting [10] is: measured here: mother cell gate.

The structures appear in SMILES notation. Some of the results follow. The source made the active and inactive calls.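 The calls were made as follows, unless noted: active = GFP response above 150% of the DMSO level; inconclusive = fewer than 70 events counted for a yeast strain; inactive = the rest.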

For `Cc1ccc(N2C(=O)C3C4C=CC(CNC(=S)Nc5cccc(Cl)c5)(O4)C3C2=O)cc1` (centres undefined), the GFP response vs DMSO in assay [1] and in assay [3] was 101% (inactive) throughout. For the same compound, the GFP response relative to DMSO was 97% (inactive) in assay [2], 99.1% in assay [2] (setting [7]) and 97.3% in assay [2] (setting [8]). Moreover, the GFP response, % of DMSO in assay [4] is 98.4% (inactive); in assay [5] it was 97.3% (inactive); in assay [5] (setting [9]) it was 99.2%; in assay [5] (setting [10]) it was 89.5%.

For the compound `CCC1CCCCN1S(=O)(=O)c1ccc(C(=O)Nc2nnc(-c3ccccc3Cl)o2)cc1` (centres undefined), the results for the GFP response vs DMSO in assay [1] and in assay [3] were 97.6% (inactive) and 102% (inactive), respectively. Also, the results for the GFP response relative to DMSO in assay [2] and in assay [2] (setting [7]) were 95.4% (inactive) and 89.6%, respectively. The GFP response, % of DMSO in assay [4] was 101% (inactive); in assay [5] it was 98.3% (inactive).

Take `Cn1c(C(=O)O)cc2c(=O)n3ccccc3nc21`: the GFP response vs DMSO was 101% (inactive) in assay [1], 99.3% in assay [1] (setting [9]), 99% in assay [1] (setting [10]) and 104% (inactive) in assay [3]. In addition, the GFP response relative to DMSO in assay [2] is 97.7% (inactive). In addition, the GFP response, % of DMSO in assay [4] is 102% (inactive); in assay [5], 104% (inactive); in assay [5] (setting [9]), 104%; in assay [5] (setting [10]), 95.6%.

On to `CC1=C/C(=N\OS(=O)(=O)c2ccccc2)C(C)=CC1=O`, for which the GFP response vs DMSO was 79.2% (inactive) in assay [1], 66.3% in assay [1] (setting [10]) and 118% (inactive) in assay [3]. For the same compound, the figures for the GFP response relative to DMSO in assay [2], in assay [2] (setting [7]) and in assay [2] (setting [8]) were 262% (active), 136% and 243%, respectively. In addition, the GFP response, % of DMSO is 108% (inactive) in assay [4], 98.8% (inactive) in assay [5], 117% in assay [5] (setting [9]) and 88.2% in assay [5] (setting [10]).

For the compound `Cc1nn2c(N3CCCC3)cc(C(C)C)nc2c1-c1ccccc1`, the GFP response vs DMSO is 100% (inactive) in assay [1], 92.4% in assay [1] (setting [9]) and 101% (inactive) in assay [3]. Also, the results for the GFP response relative to DMSO in assay [2], in assay [2] (setting [7]) and in assay [2] (setting [8]) were 102% (inactive), 97.5% and 103%, respectively. For the same compound, the GFP response, % of DMSO is 97.8% (inactive) in assay [4], 97.3% (inactive) in assay [5], 97.4% in assay [5] (setting [9]) and 95.6% in assay [5] (setting [10]).

Turning to `CCCc1ccc(OCC(=O)NNC(=S)NC(=O)c2ccco2)cc1`, the GFP response vs DMSO is 111% (inactive) in assay [1], 97.1% in assay [1] (setting [10]) and 139% (inactive) in assay [3]. For the same compound, the GFP response relative to DMSO in assay [2] is 259% (active); in assay [2] (setting [8]) it was 226%. The GFP response, % of DMSO in assay [4] is 123% (inactive); in assay [5], 112% (inactive); in assay [5] (setting [9]), 85.2%; in assay [5] (setting [10]), 99.3%. For the same compound, the fluorescence change (kMESF span) in assay [6] was 9.67 (inactive).

As to `COc1ccc(C2C3=C(CCCC3=O)N(CC(=O)O)C3=C2C(=O)CCC3)cc1Cl`, the GFP response vs DMSO is 102% (inactive) in assay [1], 99% in assay [1] (setting [9]), 98.5% in assay [1] (setting [10]) and 100% (inactive) in assay [3]. For the same compound, in assay [2], the GFP response relative to DMSO was 93.8% (inactive). For the same compound, the GFP response, % of DMSO is 104% (inactive) in assay [4], 111% (inactive) in assay [5], 111% in assay [5] (setting [9]) and 111% in assay [5] (setting [10]).

Take `O=C(Nc1nc(-c2ccccc2)cs1)c1cccnc1`: the GFP response vs DMSO in assay [1] is 101% (inactive); in assay [1] (setting [9]) it was 102%; in assay [1] (setting [10]), 101%; in assay [3], 98.3% (inactive). Also, in assay [2], the GFP response relative to DMSO is 103% (inactive). Also, the GFP response, % of DMSO in assay [4] was 91% (inactive); in assay [5], 98.3% (inactive).

In the case of `COc1ccccc1C1C2=C(CC(C)(C)CC2=O)N(CC(=O)O)C2=C1C(=O)CC(C)(C)C2`, the GFP response vs DMSO was 102% (inactive) in assay [1], 93% in assay [1] (setting [9]), 94% in assay [1] (setting [10]) and 133% (inactive) in assay [3]. Also, in assay [2], the GFP response relative to DMSO is 105% (inactive). Besides, the GFP response, % of DMSO is 98.9% (inactive) in assay [4], 117% (inactive) in assay [5], 118% in assay [5] (setting [9]) and 107% in assay [5] (setting [10]).

These data come from PubChem BioAssay.
